Among the data in PubChem BioAssay are z-score values, retold here.

Structures are written as SMILES. Where “and” joins values, the source holds several entries; their conditions need not be identical. Identical values can stand only once. Values without a mark were called inactive. How the calls were made is not given here.

The assay is described as follows: blockers of DNA damage checkpoint Chk1 activation – imaging, HeLa, hydroxyurea, phospho-Chk1 nuclear intensity, primary screen (AID 1187). Further: test concentration not given here. To be noted: hydroxyurea-induced phospho-Chk1 immunofluorescence imaging, higher = more signal.
Consider `C=C[C@@H](OC)[C@H](O)c1ccc(OCCO)cc1`, for which the z-score was 0.0246 and 0.283.

Turning to `C=CCN(C(=O)C(c1cccs1)N(C(=O)/C=C\C(=O)O)C(C)(C)CO)C(C)(C)C` (centres undefined), the z-score is 0.269 and 0.799.

Take `C=CCN1C(=O)[C@]2(O[C@H](CCn3cc(CCO)nn3)[C@@H]([Si](C)(C)c3ccc(OC)cc3)[C@@H]2C)c2cc(N3C(=O)c4cccc5cccc3c45)ccc21`: the z-score was -1.8 and -1.3.

For `CCOC(=O)c1ccc(NC(=O)O[C@H]2[C@H](OC(=O)Nc3ccccc3)[C@H](OC(=O)Nc3ccccc3)[C@@H](OC)O[C@@H]2CO)cc1`, the z-score is 0.337 and 0.629.

In the case of `C=CCN(C(=O)C(c1cccs1)N(C(=O)/C=C\C(=O)O)C(C)(C)CO)c1ccc(OC)cc1` (centres undefined), the z-score is -1.17 and -0.0664.

As to `C=CCN(CCCCC)C(=O)C1N(c2c(Cl)cccc2CO)C(=O)C2C(C(=O)O)C3C=CC21O3` (centres undefined), the z-score was -0.669 and 0.367.

Regarding `CC(C)N1CC=CC23O[C@@H]4C=CCCOC(=O)C4[C@H]2C(=O)N(C(C)CO)[C@@H]3C1=O` (some centres undefined), the z-score was -0.309 and -0.538.

Turning to `CCOC(=O)[C@@H]1CC=C2CC1C(=O)N1CCC[C@@H]1[C@H]2O[Si](C)(C)C(C)(C)C` (some centres undefined), the z-score is 0.0897 and -0.761.

Regarding `CCOC(=O)c1ccc(NC(=O)O[C@H]2[C@H](OC(=O)Nc3ccccc3)[C@@H](OC(=O)Nc3ccccc3)[C@@H](OC)O[C@@H]2CO)cc1`, the z-score is 0.161 and -0.827.
